# HP1b chromo inh – blocks HP1-beta chromodomain binding to methylated histone tails; 0.56% of 390,000 active; AlphaScreen HP1-beta / biotin-H3K9me3 peptide binding; P83916; Potency, µM (highest dose often 114 µM), hits mostly inhibitors; AID 540317; further: nearly all actives have a fitted effect of over 70% in size
#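 HP1-beta protein (50 nM final) preincubated 30 min at room temperature with biotinylated H3(1-18)K9me3 peptide (50 nM) in PBS pH 7.4, 0.01% Tween-20, then compound added for 30 min. AlphaScreen streptavidin donor/nickel chelate acceptor beads (10 ug/mL final), 30 min dark, luminescence read.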
# BAZ2B inh – BAZ2B (human) inhibition; Q9UIF8; AlphaScreen BAZ2B-H3K14Ac peptide displacement; Potency, µM (doses to about 114 µM), most hits filed as inhibitors; 4.4% of 360,000 active; further: nearly all actives have a fitted effect of over 60% in size
#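 Protein-peptide AlphaScreen: BAZ2B 50 nM, b-H3K14Ac 50 nM, 1x PBS pH 7.4 + 0.01% Tween-20. Preincubation 30 min RT; cpd 30 min RT (top 110 uM); beads 20 min RT, light-protected.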
# G9a block – blocks human histone lysine methyltransferase G9a. Q96KQ7. G9a H3K9 monomethylation, AlphaScreen, 2 h. Potency, µM (series often up to 102 µM), most hits filed as inhibitors. 8.8% of 350,000 active. AID 504332; further: nearly all actives have a fitted effect of over 75% in size
#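 Readings reflect AlphaScreen signal from monomethyl-H3K9 antibody detection. HMT at 20 nM; substrate b-H3K9 500 nM; cofactor SAM 20 uM; 2 h RT reaction; compounds tested as titrations in qHTS with 15 min preincubation.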
# JMJD2A Tudor inh – inhibitors of human JMJD2A Tudor domain; O75164; AlphaScreen JMJD2A-Tudor / H3K4me3 peptide binding; Potency, µM (titrated, usually from 114 µM), usual class: inhibitors; 4.4% of 390,000 active; further: nearly all actives have a fitted effect of over 50% in size
# Target sequence (O75164 whole entry, looked up, the tested form may be a part): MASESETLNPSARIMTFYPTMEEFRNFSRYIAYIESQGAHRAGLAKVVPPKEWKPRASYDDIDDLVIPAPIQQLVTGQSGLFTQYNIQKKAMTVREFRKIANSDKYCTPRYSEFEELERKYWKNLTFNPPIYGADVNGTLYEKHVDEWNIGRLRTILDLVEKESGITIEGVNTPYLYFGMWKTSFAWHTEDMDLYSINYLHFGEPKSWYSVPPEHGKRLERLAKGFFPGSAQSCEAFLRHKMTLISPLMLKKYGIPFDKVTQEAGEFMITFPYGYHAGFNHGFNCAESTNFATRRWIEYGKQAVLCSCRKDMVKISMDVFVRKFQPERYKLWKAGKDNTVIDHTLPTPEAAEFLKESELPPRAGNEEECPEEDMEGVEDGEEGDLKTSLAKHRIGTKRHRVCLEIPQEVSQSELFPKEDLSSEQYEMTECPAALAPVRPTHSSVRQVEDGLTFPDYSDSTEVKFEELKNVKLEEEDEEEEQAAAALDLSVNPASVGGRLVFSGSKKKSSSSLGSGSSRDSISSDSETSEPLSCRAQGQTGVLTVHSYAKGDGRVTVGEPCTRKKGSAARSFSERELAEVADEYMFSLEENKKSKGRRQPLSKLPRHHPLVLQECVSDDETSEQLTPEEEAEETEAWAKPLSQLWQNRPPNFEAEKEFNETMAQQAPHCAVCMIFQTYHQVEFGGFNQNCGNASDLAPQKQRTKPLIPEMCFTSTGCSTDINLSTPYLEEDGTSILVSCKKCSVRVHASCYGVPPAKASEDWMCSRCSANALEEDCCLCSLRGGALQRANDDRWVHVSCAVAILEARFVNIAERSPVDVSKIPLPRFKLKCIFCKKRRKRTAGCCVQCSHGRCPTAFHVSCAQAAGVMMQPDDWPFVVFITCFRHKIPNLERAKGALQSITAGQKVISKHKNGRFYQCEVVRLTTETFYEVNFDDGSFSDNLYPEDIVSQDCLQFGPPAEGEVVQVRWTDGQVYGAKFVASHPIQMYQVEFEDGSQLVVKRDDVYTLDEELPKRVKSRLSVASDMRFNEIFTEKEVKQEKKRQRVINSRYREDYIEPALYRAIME
# Six1-Eya2 blk – Six1/Eya2 interaction inhibition; Q15475+O00167; AlphaScreen GST-Six1/His-Eya2 binding, biochemical; active compounds read low; activity change, % (test concentration not listed); 0.56% of 360,000 active; AID 651725; in the data active means activity change below about -65%; inconclusive means mostly about -30% to -63%
#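 Homogeneous AlphaScreen proximity assay pairing GST-Six1 with His-tagged Eya2 (added as 5X mix: 250 nM and 500 nM) in 50 mM Tris pH 8.0, 300 mM NaCl, 1 mM TCEP. Glutathione donor and nickel acceptor beads; 1 h, 37 °C, dark.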
# CtBP-E1A blk – inhibitors of CtBP/E1A interaction | activity change, % (concentration not given with the values) | AlphaScreen GST-E1A/His-CtBP binding, 1536-well; active compounds read low | 0.49% of 340,000 active; in the data active means activity change below about -65%; inconclusive means mostly about -30% to -63%
#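 In 5 uL wells, 23 nL compound meets equimolar GST-E1A and His-CtBP (5X stock 125 nM each) for 2 h, 37 °C. Beads (5X, 50 ug/mL) then 1 h, 37 °C, dark.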
# A number is an active result; – = inactive; ? = inconclusive; · = no result given; [ ] = another dose, or the depositor's remark. Compounds with a hit are over-represented: about 10% of the library has one in this group of screens. Unless noted, the call rests on the fitted dose curve; in most records, active means well fitted inhibition curve with a large enough effect; inconclusive means small, poorly fitted or top-dose-only effect; inactive means no such curve, though single readings can be large or run the other way.
SMILES,HP1b chromo inh,BAZ2B inh,G9a block,JMJD2A Tudor inh,Six1-Eya2 blk,CtBP-E1A blk
Nc1c(C(=O)Nc2ccc(Br)cc2)sc2nc(-c3ccco3)ccc12,–,?,?,–,–,–
COc1cc(C(=O)Nc2ccc(N3CCOCC3)cc2)ccc1OCc1c(C)noc1C,–,–,50µM,–,–,–
CC(C)CC(=O)Nc1ccc(Nc2ccccc2)cc1,–,?,20µM,–,–,–
Cc1ccc(NC(=O)CSCC(=O)Nc2ccc(N3CCOCC3)cc2N2CCOCC2)cc1,–,–,50µM,–,–,–
COc1cc(OC)cc(C(=O)Nc2ncn[nH]2)c1,–,?,–[2.33 µM],–,–,–
O=c1[nH]c(-c2ccc(F)cc2)nc2c1sc(=S)n2-c1ccccc1,–,50.1µM,39.8µM,?,–,–
COCCn1c(=S)[nH]c2cc(C(=O)NCCCN3CCOCC3)ccc2c1=O,–,?,·,25µM,–,–
Cc1ccsc1/C=N/n1c(-c2cccnc2)n[nH]c1=S,–,–,?,4.47µM,–,–
O=C(O)CCN1C(=O)/C(=C\c2cccc(OCc3ccccc3)c2)SC1=S,–,–,?,–,?,–
O=C(NNS(=O)(=O)c1ccccc1[N+](=O)[O-])c1ccc(F)cc1,–,–,·,–,–,–
CSc1ccccc1C(=O)Nc1c(C)cccc1C,–,–,28µM,–,–,–
O=C(NC(=S)NCc1ccc(F)cc1)c1ccccc1,–,–,50µM,–,–,–
O=C(COC(=O)c1ccc2c(c1)OCCO2)NC1CCCCC1,–,–,–[12.7 µM],–,–,–
COc1ccc(NC(=O)c2ccccc2O)c(OC)c1,–,–,–,–,–,–
CCN1/C(=C/C=C/C=C/c2sc3ccccc3[n+]2CC)Sc2ccccc21,·,11.2µM,28.2µM,·,·,·
COc1ccc(N(Cc2cccs2)C(=O)c2ccc(Br)o2)cc1,–,–,–,–,·,·
O=C1C2C3C=CC(C3)C2C(=O)N1/N=C/c1ccc(-c2ccccc2[N+](=O)[O-])o1 (stereo unspecified),–,?,–,?,–,–
O=C(NCCn1c(-c2ccncc2)nc2ccccc21)[C@H]1CCCN1c1nc(CN2CCCCC2)cs1,–,–,–,–,–,–
Cc1ccn2c(Nc3ccc4c(c3)OCO4)c(-c3ccc(N(C)C)cc3)nc2c1,–,·,2µM,?,·,·
COc1cccc(CN2CCc3[nH]c(=S)[nH]c(=O)c3C2)c1,–,–,45µM,–,–,–
COc1cc(/C=N/NC(=O)CSc2ccccn2)ccc1O,–,–,–,–,–,–
Cc1cc(CNC(=O)CC2C(=O)NCCN2Cc2ccccc2C(F)(F)F)on1 (stereo unspecified),–,–,50µM,–,–,–
Cn1cnnc1SCC(=O)c1c[nH]c2ccccc12,–,–,–,–,–,–
Cc1cc(-c2csc(N)n2)c(C)n1Cc1ccco1,–,?,18µM,?,–,·
N#C/C(=C\c1cccc(O)c1)C(=O)N1CCCCC1,–,–,·,–,–,–
SMILES,HP1b chromo inh,BAZ2B inh,G9a block,JMJD2A Tudor inh,Six1-Eya2 blk,CtBP-E1A blk
Cc1noc2ncnc(N3CCN(c4ccccc4F)CC3)c12,–,–,–,–,·,·
O=C1CSC(=S)N1N1C(=O)c2cccc([N+](=O)[O-])c2C1=O,·,?,6.31µM,·,·,·
CC(=O)c1ccccc1OCC(O)CN1CCN(c2ccccn2)CC1 (stereo unspecified),–,–,·,–,–,–
CCN1CCN(CC(=O)c2ccc(OC)cc2)CC1,–,–,44.7µM,–,–,–
NC(=S)NN=Cc1c[nH]c2nccnc12,·,·,·,·,-66,–
Cc1ccc(NC(=O)c2cc(N3C(=O)C=CC3=O)ccc2Cl)cc1C,?,?,1.6µM,10µM,–,–
Cc1ccc(S(=O)(=O)NC2=C(N3CCN(Cc4ccccc4)CC3)C(=O)c3ccccc3C2=O)cc1,8.9µM,7.9µM,7.1µM,7.1µM,?,?
COc1ccccc1NC(=O)CN1CCN(c2ccc(F)cc2)CC1,–,·,·,?,–,–
Cc1nc(SCC(=O)N2CCN(c3ccccc3)CC2)n[nH]1,–,–,39.8µM,–,–,–
N#Cc1c(Nc2ccccc2)sc(C(=O)c2ccc(F)cc2)c1N,–,–,?,–,–,·
COc1ccccc1CN1C(=O)CNC1=S,–,–,–,–,–,·
CCOc1ccccc1NC(=O)Cn1c(=O)oc2cc(S(=O)(=O)NCc3ccccc3)ccc21,–,–,–,–,·,·
COc1ccc(NC(=O)CN(C)C(=O)c2ccccc2Sc2ncnc3sc(C)c(C)c23)cc1,–,–,35µM,–,–,–
CCN(C(=S)NC(=O)Cc1ccc(OC)cc1)c1ccccc1,–,·,·,–,–,–
Clc1cccc(-c2nnc(SCc3nc4ccccc4[nH]3)n2Cc2ccco2)c1,–,?,39.8µM,?,–,–

# Source: PubChem (National Center for Advancing Translational Sciences (NCATS))
